41 molecules from article PMC4336329 (PLoS ONE, 2015) can be followed below.

In all, about 310,000 compounds went through this assay and about 14,000 (4.5%) showed an effect of 50% or more. Effects have a minus sign here. The sample as a whole holds a higher share of strong results than the screen did.
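Further: peak tail current of the secondary pulse compared with the same well before compound.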

The target of this assay is human ether-à-go-go-related gene (hERG) potassium channel (human, UniProt Q12809). Briefly: primary screen, population patch clamp on CHO cells stably expressing hERG; higher = less effect of the substance.
Sequence of human ether-à-go-go-related gene (hERG) potassium channel (Q12809 whole entry, looked up): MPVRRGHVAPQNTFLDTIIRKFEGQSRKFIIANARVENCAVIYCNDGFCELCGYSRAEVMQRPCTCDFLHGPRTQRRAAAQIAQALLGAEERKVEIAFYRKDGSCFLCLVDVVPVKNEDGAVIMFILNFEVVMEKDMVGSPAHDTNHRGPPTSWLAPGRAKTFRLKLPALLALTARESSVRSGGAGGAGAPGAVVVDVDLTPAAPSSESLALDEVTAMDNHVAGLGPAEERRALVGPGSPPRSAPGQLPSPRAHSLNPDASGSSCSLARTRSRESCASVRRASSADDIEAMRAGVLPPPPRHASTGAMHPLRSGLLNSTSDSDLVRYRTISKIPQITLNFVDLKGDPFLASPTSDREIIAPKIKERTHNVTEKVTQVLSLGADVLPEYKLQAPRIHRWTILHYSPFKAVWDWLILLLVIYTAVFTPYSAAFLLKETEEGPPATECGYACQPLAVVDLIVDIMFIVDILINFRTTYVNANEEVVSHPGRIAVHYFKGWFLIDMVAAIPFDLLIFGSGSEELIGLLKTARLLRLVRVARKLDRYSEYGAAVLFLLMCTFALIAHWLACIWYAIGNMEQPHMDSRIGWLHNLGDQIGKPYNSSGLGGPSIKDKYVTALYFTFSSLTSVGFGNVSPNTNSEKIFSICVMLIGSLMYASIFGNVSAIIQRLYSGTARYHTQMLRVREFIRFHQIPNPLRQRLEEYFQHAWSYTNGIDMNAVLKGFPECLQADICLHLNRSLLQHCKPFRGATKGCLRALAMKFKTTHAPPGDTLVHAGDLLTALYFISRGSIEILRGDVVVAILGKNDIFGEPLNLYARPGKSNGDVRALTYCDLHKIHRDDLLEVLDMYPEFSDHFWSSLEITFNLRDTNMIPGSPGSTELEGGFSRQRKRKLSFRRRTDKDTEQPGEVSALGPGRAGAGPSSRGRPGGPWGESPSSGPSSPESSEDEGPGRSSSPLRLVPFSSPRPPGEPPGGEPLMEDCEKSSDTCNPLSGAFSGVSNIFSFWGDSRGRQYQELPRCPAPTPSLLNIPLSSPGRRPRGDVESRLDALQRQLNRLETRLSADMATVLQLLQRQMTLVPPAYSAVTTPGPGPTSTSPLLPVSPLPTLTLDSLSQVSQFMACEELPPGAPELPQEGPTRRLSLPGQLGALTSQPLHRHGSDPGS
As to `OCC1CCCN(c2ncnc3scc(-c4ccccc4)c23)C1` (centres unmarked), the “hERG current change (%, negative = inhibition) at 10uM” value is recorded as 3.73%.

As for `NC(=O)c1nsc(C(=O)N(Cc2cccnc2)C(C(=O)NCc2ccc(F)cc2)c2ccc(O)cc2)c1N` (centres unmarked), the “hERG current change (%, negative = inhibition) at 10uM” value turned out to be -1.96%.

For the molecule `COc1ccc(/C=C/C(=O)Oc2cccc(/C=N/NC(=O)COc3c(C)cccc3C)c2)cc1`, the “hERG current change (%, negative = inhibition) at 10uM” value was 11.8%.

Turning to `COc1ccc(-c2cc(-c3ccccc3)nc3ncnn23)cc1`, the “hERG current change (%, negative = inhibition) at 10uM” value is on record as -56.4%.

`Cc1onc(-c2ccccc2)c1C(=O)OCC(=O)NC(=O)c1ccccc1`: the “hERG current change (%, negative = inhibition) at 10uM” value was determined as -31.1%.

With `Cl.O=C(CCN1CCC(c2ccccc2)C1)c1ccccc1` (centres unmarked), the “hERG current change (%, negative = inhibition) at 10uM” value is on record as -35.8%.

For the molecule `O=C(OCn1ncc(Br)c(Br)c1=O)c1ccc(F)cc1`, the “hERG current change (%, negative = inhibition) at 10uM” value is on record as -51.4%.

Turning to `COc1ccc(-c2c(C(F)(F)F)oc3cc(OCC(=O)Nc4ccccc4C(F)(F)F)ccc3c2=O)cc1OC`, the “hERG current change (%, negative = inhibition) at 10uM” value came to 4.91%.

Take `CCCCCCCCC[n+]1cccc2c3ccccc3ccc21.[Br-]`: the “hERG current change (%, negative = inhibition) at 10uM” value is reported as -84.8%.

For `CC1=C/C(=N\NC(=O)c2ccccc2)CC1`, the “hERG current change (%, negative = inhibition) at 10uM” value is -53.1%.

Turning to `CCN(c1cccc(C)c1)S(=O)(=O)c1ccc2c(c1)NC(=O)CCS2`, the “hERG current change (%, negative = inhibition) at 10uM” value worked out at 8.09%.

Take `COc1ccc(CC(=O)Nc2cc(Cl)ccc2N2CCCC2)cc1`: the “hERG current change (%, negative = inhibition) at 10uM” value turned out to be 15.7%.

As to `CC(/C=C/c1ccco1)=N/NC(=O)OC(C)(C)C`, the “hERG current change (%, negative = inhibition) at 10uM” value is 3.46%.

As to `O=C(NN1CC(C(=O)OCc2ccccc2F)CC1=O)c1ccccc1` (centres unmarked), the “hERG current change (%, negative = inhibition) at 10uM” value is recorded as -56.8%.

Take `Cc1ccc2c(c1)c1c3n2CCN(CC(N)=O)C3CCC1` (centres unmarked): the “hERG current change (%, negative = inhibition) at 10uM” value is reported as 25.6%.

Take `COCCCN1CN=C(NS(=O)(=O)c2ccc(C)cc2)NC1`: the “hERG current change (%, negative = inhibition) at 10uM” value was 13.3%.

`COc1cc(/C=C2\SC(=O)NC2=O)ccc1Oc1cnccn1`: the “hERG current change (%, negative = inhibition) at 10uM” value is given as 2.14%.

On to `CCn1c(Cc2ccccc2)nnc1SCC(=O)Nc1ccc(S(N)(=O)=O)cc1`, for which the “hERG current change (%, negative = inhibition) at 10uM” value is on record as 2.13%.

`COCCCNC(=O)/C=C/c1ccc(OCc2c(F)cccc2Cl)cc1`: the “hERG current change (%, negative = inhibition) at 10uM” value was -1.25%.

Regarding `CC(C)C[C@@]12C(=O)N(c3cccc(Cl)c3)C(=O)N1[C@H](c1ccc(Br)cc1)[C@@H]1C(=O)N(C(C)(C)C)C(=O)[C@@H]12`, the “hERG current change (%, negative = inhibition) at 10uM” value was 22.7%.

For the molecule `O=C(NC1CCCC1)C(c1ccncc1)N(C(=O)c1ccco1)c1ccc(Cl)cc1` (centres unmarked), the “hERG current change (%, negative = inhibition) at 10uM” value is on record as -4.59%.

Regarding `COc1ccc(-c2nnc3ccc(SCC(=O)N4CCCC4)nn23)cc1`, the “hERG current change (%, negative = inhibition) at 10uM” value was -15.2%.

`Brc1ccc(-c2nnc3sc(CN4CCN(c5ccccc5)CC4)cn23)cc1`: the “hERG current change (%, negative = inhibition) at 10uM” value is -1.83%.

As for `COc1ccccc1CC(=O)N(CCC1=CCCCC1)c1c(N)n(Cc2ccccc2)c(=O)[nH]c1=O`, the “hERG current change (%, negative = inhibition) at 10uM” value is recorded as -12%.

For `COc1ccc(NC(=O)CCCn2c(=O)c3sccc3n(Cc3ccccc3)c2=O)cc1`, the “hERG current change (%, negative = inhibition) at 10uM” value was -20.8%.

Take `CN1CCN(CCC(=O)Nc2ccccc2Cl)CC1`: the “hERG current change (%, negative = inhibition) at 10uM” value came out at -1.75%.

Take `CCOC(=O)N1CCC(NC(=O)c2cc(-c3ccc(F)cc3)[nH]c2C)CC1`: the “hERG current change (%, negative = inhibition) at 10uM” value was -0.721%.

Turning to `O=C1CC(NS(=O)(=O)c2ccc([N+](=O)[O-])cc2)CN1c1ccc(Cl)cc1` (centres unmarked), the “hERG current change (%, negative = inhibition) at 10uM” value is recorded as -66.6%.

As for `COc1cc(OC)cc(C(=O)NC2CCSC2=O)c1` (centres unmarked), the “hERG current change (%, negative = inhibition) at 10uM” value came to -5.55%.

In the case of `O=C(COC(=O)c1ccccc1Br)Nc1ccccc1F`, the “hERG current change (%, negative = inhibition) at 10uM” value was -21%.

Turning to `Cc1ccc(CNC(=O)c2cc3c(=O)n4ccccc4nc3n(CC3CCCO3)c2=N)cc1` (centres unmarked), the “hERG current change (%, negative = inhibition) at 10uM” value is -81.3%.

With `O=C(Nc1cccc(S(=O)(=O)N2CCCCC2)c1)c1ccc([N+](=O)[O-])o1`, the “hERG current change (%, negative = inhibition) at 10uM” value is -51.4%.

Turning to `CCCN(C(=O)Cc1ccc(S(=O)(=O)N2CCOCC2)s1)c1c(N)n(Cc2ccccc2)c(=O)[nH]c1=O`, the “hERG current change (%, negative = inhibition) at 10uM” value was 16.8%.

Take `Cc1ccc2nc(C)c(C)nc2c1N`: the “hERG current change (%, negative = inhibition) at 10uM” value is given as 8.1%.

Turning to `COc1cc(CNc2ccccc2SC)ccc1O`, the “hERG current change (%, negative = inhibition) at 10uM” value is given as 12.8%.

Take `COc1ccc(CNCc2c(C(=O)N(C)C)nc3ccc(Cl)cn23)c(OC)c1`: the “hERG current change (%, negative = inhibition) at 10uM” value was -11.1%.

Take `O=C1NC(=Nc2ccccc2Cl)S/C1=C\c1cccc([N+](=O)[O-])c1`: the “hERG current change (%, negative = inhibition) at 10uM” value was -0.316%.

For the molecule `CCOc1ccc2oc(C(=O)N3CCN(c4ccccn4)CC3)c(C)c2c1`, the “hERG current change (%, negative = inhibition) at 10uM” value is -34.3%.

In the case of `Cc1ccc(CN2CCCC(CO)(Cc3ccccc3C)C2)s1` (centres unmarked), the “hERG current change (%, negative = inhibition) at 10uM” value turned out to be -37.7%.

As to `CCCn1c(=O)c2c(nc3n2CCCN3CCc2ccccc2)n(C)c1=O`, the “hERG current change (%, negative = inhibition) at 10uM” value is reported as -65.4%.

`Brc1cccc(OCCCN2CCCCCC2)c1.O=C(O)C(=O)O`: the “hERG current change (%, negative = inhibition) at 10uM” value is -70%.
